Sampled rows, rich in hits. Any-hit rate of the full collection: about 4.6%.
KKLEB tox: counter-screen for CF NF-kB inhibitors: cytotoxicity. activity change (cytotoxicity), % at 5 µM. KKLEB CF airway cells viability, ATPlite luminescence, overnight; stronger effect = lower value; cells stimulated with P. aeruginosa culture filtrate. hit rate 0.36% among 360,000;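 active = corrected activity change at or below -50% at 5 µM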
Mdm2-MdmX inh: disrupts the human Mdm2-MdmX interaction; O15151+Q00987; SaOS-2 split-luciferase Mdm2/MdmX complementation, luminescence; inhibition, % at 8 µM; hit rate 3% among 330,000; AID 485346;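 active = inhibition of at least 50% at 8 µM in the primary screen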
ABHD5 PLIN5 PPI: inhibitors of human ABHD5-perilipin-5 interaction | inhibition, % at 4 µM | Q00G26+Q8WTS1 | hit rate 0.78% among 360,000 | AID 602281 | Split G. princeps luciferase complementation, luminescence, 4 h;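 active = inhibition above the mean inhibition across every tested compound plus 3 SD, cut at about 22% in these data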;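 note: 0% = DMSO only wells and the 100% control is not disclosed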
HIF-2a block: HIF-2a inhibition | 786-0 RCC cells HIF-2a reporter, luciferase luminescence, overnight | inhibition, % at 18.8 µM | hit rate 0.72% among 360,000;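 active = inhibition of the luminescence signal of 40% or more relative to plate controls, in a single-dose primary screen at 18.75 µM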
Peg3 prom inh-1: reduces Peg3 promoter-driven luciferase expression in HeLa; HeLa PEG-Prom luciferase reporter, luminescence, overnight; inhibition, % at 20 µM; hit rate 1.7% among 360,000; AID 588405;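 active = inhibition of at least 50% at 20 µM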
CF NFkB inh: inhibitors of cystic fibrosis induced NF-kB | KKLEB NF-kB-GFP reporter, PAF-induced, GFP fluorescence overnight | inhibition, % at 5 µM | hit rate 0.86% among 360,000 | AID 588850;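 active = at least 50% inhibition at 5 µM, scaled per plate between neutral and stimulator controls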;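 note: PAF is a Pseudomonas aeruginosa culture filtrate used as stimulus; plate controls were PAF-stimulated DMSO wells for no effect and unstimulated DMSO wells for full effect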
Mdm2 MdmX conf: confirmation of human Mdm2/MdmX interaction inhibitors | shares compounds with Mdm2-MdmX inh | Mdm2-MdmX binding, luminescent assay | inhibition, % at 8 µM | hit rate 55% among 10,000; in the data active = inhibition above about 40%
FLuc counter: inhibits full-length luciferase, flagging false Mdm2/MdmX hits. shares compounds with Mdm2-MdmX inh. SaOS-2 full-length luciferase counterscreen, luminescence. inhibition, % at 8 µM. hit rate 77% among 6,200;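 active = mean inhibition at 8 µM reaching about 37%, which flags the compound as non-specific, limit read from the data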;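 note: p53-null SaOS-2 cells with luciferase driven by a doxycycline-inducible promoter; compound on cells about two nights before reading with doxycycline added after day one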
Peg3 prom inh-2: Peg3 promoter inhibition confirmation. inhibition, % at 20 µM. shares compounds with Peg3 prom inh-1. HeLa PEG-Prom luciferase reporter, luminescence, overnight. hit rate 84% among 1,300;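 active = at 20 µM dose, 40% or more inhibition averaged across four replicates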
* marks the source's active call; other numbers are inactive results; . = not tested or not shown.

SMILES	KKLEB tox	Mdm2-MdmX inh	ABHD5 PLIN5 PPI	HIF-2a block	Peg3 prom inh-1	CF NFkB inh	Mdm2 MdmX conf	FLuc counter	Peg3 prom inh-2
COc1ccccc1NC(=O)C(C)OC(=O)CCSc1ccc(F)cc1 (configuration not stated)	-5.7	22.1	4.9	0.3	8.8	-17.3	.	.	.
CN1CCN(CCNC(=O)c2ccc3nc(-c4ccc(F)cc4)c(-c4ccc(F)cc4)nc3c2)CC1	-11.3	54.4*	8.0	-5.3	74.4*	-14.1	28.9	.	90.0*
COC(=O)C1=C(CN2CCCc3ccccc32)NC(=O)NC1c1ccc(F)cc1 (configuration not stated)	-4.0	70.3*	5.5	63.3*	81.3*	-29.3	72.0*	37.5*	66.6*
Cn1nc(C(F)(F)F)c2cc(C(=O)Nc3ccc(F)cc3)sc21	13.9	9.5	2.4	3.8	4.4	-5.3	.	.	.
Cc1ccc(NC(=O)CCC(=O)c2cccs2)nc1	14.1	1.5	6.2	-97.9	-109.7	-17.0	.	.	.
Cc1cc(-c2ccc(S(=O)(=O)NCc3ccc(Cl)cc3)cc2)on1	-2.7	.	-4.6	19.9	8.8	6.9	.	.	.
Cc1cccc(C(=O)Nc2nnc(S(=O)(=O)N(C)Cc3ccco3)s2)c1	7.5	-7.4	7.0	-34.3	-20.4	-11.9	.	.	.
NC1=NC[C@H](Cc2ccccc2)N1CCc1cc(C(F)(F)F)cc(C(F)(F)F)c1	4.2	63.2*	16.2	3.9	84.8*	-34.1	24.4	.	53.1*
NC(=O)c1nsc(C(=O)N(c2ccccc2F)C(C(=O)NCc2ccccc2)c2ccc(O)cc2)c1N (configuration not stated)	-54.4*	52.2*	15.4	32.2	75.0*	90.5*	65.8*	77.4*	57.4*
CCN1CCN(CCNC(=O)c2ccc(/C=C3\Sc4ccccc4N(Cc4ccccc4F)C3=O)cc2)CC1	-29.7	91.9*	16.8	-2.9	108.9*	-5.5	51.5*	46.2*	99.4*
Cc1ccc(N2C(=O)N3[C@H](c4ccc(Cl)cc4)[C@@H]4C(=O)N(C5CCCCC5)C(=O)[C@@H]4[C@]3(Cc3ccccc3)C2=O)cc1	-14.9	21.8	-5.1	-54.4	-39.4	1.8	.	.	.
Cc1ccc2nc(/C(C#N)=C\c3ccc([N+](=O)[O-])o3)[nH]c2c1	-67.9*	96.9*	-10.3	-31.2	105.5*	12.4	75.0*	29.9	84.3*
C/C(=N\NC(=O)c1c([N+](=O)[O-])c(C)nn1C)c1ccc(NC(=O)C2CCCC2)cc1	-3.7	47.6	-6.7	-6.8	-4.5	33.6	.	.	.
COCCNC(=O)/C(C#N)=C/C=C/c1ccccc1[N+](=O)[O-]	0.0	52.9*	-0.2	3.6	52.5*	-35.9	54.2*	22.7	14.3
c1ccn(-c2ncnc3sc4c(c23)CCCC4)c1	-12.0	32.3	-3.5	20.9	14.3	20.3	.	.	.
Cc1ccc(Cn2cc(CN3CC(N4CCN(CCO)CC4)CS3(=O)=O)nn2)cc1 (configuration not stated)	.	.	-0.1	5.5	.	.	.	.	.
CC1CCCCN1CCNC(=O)c1ccc2c(=O)n(Cc3ccc(Cl)cc3)c(=S)[nH]c2c1 (configuration not stated)	-11.6	78.3*	-4.4	1.7	101.7*	-4.4	31.8	.	97.6*
CC(Oc1ccccc1F)c1nnc(SCC(=O)N(c2ccccc2)C2CCS(=O)(=O)C2)o1 (configuration not stated)	0.0	-3.1	1.4	7.5	10.1	0.3	.	.	.
O=C(CCCN1C(=O)/C(=C/c2cccc(Br)c2)SC1=S)Nc1cccnc1	-8.6	78.3*	-1.0	49.1*	75.6*	25.3	78.4*	62.8*	96.4*
Cc1ccc(S(=O)(=O)NC(=O)C2(C)CCN2C(=O)CCc2ccc(Cl)cc2Cl)cc1 (configuration not stated)	-6.4	.	-2.3	0.0	11.7	-15.8	.	.	.
O=S(=O)(NC1CC(NS(=O)(=O)OCC(Cl)(Cl)Cl)C2CCCCC12)OCC(Cl)(Cl)Cl (configuration not stated)	-0.8	77.0*	-9.6	-31.8	56.5*	32.4	69.6*	59.1*	93.2*
O=C(O)c1ccccc1C(=O)c1ccc(F)c(F)c1	6.8	.	1.5	16.5	10.1	-18.5	.	.	.
CC(C(=O)Nc1ccc(O)cc1C(=O)O)N1C(=O)/C(=C\c2cccs2)SC1=S (configuration not stated)	1.0	-26.8	-14.9	-2.1	-10.1	-23.1	.	.	.
CCc1cccc(CC)c1NC(=S)NCCc1c(C)[nH]c2ccc(C)cc12	5.4	71.1*	-8.2	1.5	69.0*	12.8	51.4*	53.8*	85.4*

Screens deposited in PubChem BioAssay by several laboratories.
